Screening data deposited in PubChem BioAssay by National Center for Advancing Translational Sciences (NCATS).
Only some compounds are listed: those with a hit (about 21% of all), similar ones and a draw of the others.
HCMV antiviral – blocks human cytomegalovirus replication; HFF cells, HCMV-luciferase reporter, 72 h; hits give low values; activity change, negative = inhibition, % at 57.5 µM; AID 1259415; 4.5% of 410,000 active; in the data active means activity change below about -60%; inconclusive means no clear call, values can overlap the other calls; inactive means above about -39%
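Inhibition of viral replication was scored as loss of reporter luminescence in HFFs infected with HCMV-luciferase (MOI 1 PFU/cell) for 72 h; compounds tested at 2 doses, normalized to buffer and Salinomycin controls.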
CHX counter – counter-screen for Shiga toxin inhibitors: cycloheximide protein synthesis inhibition | cell reporter, cycloheximide protein synthesis inhibition counterscreen | max response, % | 12% of 300,000 active | AID 2314; in the data active means max response mostly above about 13%, no sharp cut-off; inactive means mostly below about 14%; further: read at 38.3 µM for the half of the compounds with a filed dose
Shiga inhibitor – inhibitors of Shiga toxin in Vero cells. AID 2315. Vero cells, Shiga toxin protein synthesis inhibition reporter. inhibition, % at 38.7 µM. 9.2% of 290,000 active; in the data active means inhibition mostly above about 28%, no sharp cut-off; inactive means mostly below about 43%
Pf growth 48h – inhibits P. falciparum growth in the first generation, 48 h; P. falciparum luciferase growth in erythrocytes, 48 h; Potency, µM (series often up to 28.7 µM), most hits filed as inhibitors; AID 504832; 5.9% of 310,000 active
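Luciferase-expressing parasites in RBCs, 2% Hct / 0.1% parasitemia final; RPMI 1640 + 0.5% Albumax; 37 C, 5% CO2, one generation; luminescence read-out, lower signal = inhibition.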
HCV inh – blocks hepatitis C virus | Huh7.5.1 HCVcc-Cre infection, luciferase reporter, 44 h | AID 651820 | Potency, µM (doses to about 41.8 µM), hits mostly inhibitors | 3.4% of 340,000 active
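Compounds are dispensed onto cells plated 4 h earlier at 1,000 per well, with HCVcc-Cre virus (about 0.5 moi) added next. Following 44 h of culture, luminescent signal is measured for 15 sec after 15 min with substrate at room temperature.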
Pf growth 96h – P. falciparum growth inhibition at 96 hours; P. falciparum luciferase reporter growth, 96 h; Potency, µM (top dose mostly 28.7 µM), actives largely listed as inhibitors; 6.9% of 320,000 active; AID 504834
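Readout is luminescence from an integrated firefly luciferase in P. falciparum. Red cells, 2% hematocrit and 0.05% parasitemia final, were cultured with compound through two parasite generations (96 hours) at 37 C, 5% CO2.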
Large screens that a line does not name were inactive; ! = not confirmed by another sample. Unless noted, the call rests on the fitted dose curve; in most records, active means well fitted inhibition curve with a large enough effect; inconclusive means small, poorly fitted or top-dose-only effect, or another doubt; inactive means no such curve, though single readings can be large or run the other way.

O=C(O)c1cccc(S(=O)(=O)N2CCOCC2)c1	none
Clc1ccc(OCCN2CCCCC2)cc1Cl	Pf growth 96h inconclusive
CN(C)[C@@H]1C(=O)C(C(N)=O)=C(O)[C@@]2(O)C(=O)C3=C(O)c4c(O)ccc(Cl)c4[C@@](C)(O)[C@H]3C[C@@H]12	Pf growth 48h inconclusive, HCV inh 0.89µM
Cc1ccc(CCNC(=O)CCCn2nc(C)c3c(C)n(-c4ccc(C)cc4)nc3c2=O)cc1	HCV inh inconclusive, Pf growth 96h inconclusive
O=C(CCCC1=NS(=O)(=O)c2ccccc2N1)N1CCN(c2ccc([N+](=O)[O-])cc2)CC1	Pf growth 48h 8.3µM, Pf growth 96h inconclusive
Cn1nc(C(=O)Nc2ccc(S(=O)(=O)NCc3ccco3)cc2)c2ccccc2c1=O	CHX counter 53, Shiga inhibitor 52, Pf growth 48h inconclusive, HCV inh inconclusive, Pf growth 96h 12µM
CCN1CCc2c(sc(NC(=O)c3ccc(S(=O)(=O)N(CC)c4ccccc4)cc3)c2C(N)=O)C1	Pf growth 48h inconclusive, HCV inh inconclusive, Pf growth 96h 13µM
C[N+](C)(C)CC/C=C1/c2ccccc2CSc2ccccc21	Pf growth 48h 9.3µM, Pf growth 96h 4.1µM
Cn1cc([N+](=O)[O-])c(C(=O)Nc2ccc(Br)cn2)n1	HCMV antiviral -64.8, CHX counter 25.0, Shiga inhibitor 52.2, HCV inh 11.2µM
O=C(CN1C(=O)COc2ccc(S(=O)(=O)N3CCCC3)cc21)N1CCN(c2ccccc2F)CC1	none (no result: CHX counter, Shiga inhibitor, Pf growth 48h, HCV inh, Pf growth 96h)
COC(=O)c1cccc(C(=O)N2CCCC(CNC(=O)c3ccccc3Cl)C2)c1 (stereo not drawn)	none
CS(=O)(=O)c1ccc(NC(=O)CCN2C(=O)C3CCCCC3C2=O)cc1 (stereo not drawn)	none (no result: CHX counter, Shiga inhibitor)
Nc1nnnn1/N=C/c1ccc(N2CCCCC2)c([N+](=O)[O-])c1	CHX counter 38, Shiga inhibitor 63, HCV inh inconclusive, Pf growth 96h inconclusive
Cc1ccc(COC(=O)c2[nH]c3c(c2C)C(=O)CC(c2ccc(N(C)C)cc2)C3)cc1 (stereo not drawn)	none (no result: CHX counter, Shiga inhibitor, Pf growth 48h, HCV inh, Pf growth 96h)
CCN(C(=O)c1nn(C)c2c1CSc1ccccc1-2)c1cccc(C)c1	none (no result: CHX counter, Shiga inhibitor, Pf growth 48h, HCV inh, Pf growth 96h)
Cc1noc(C)c1CSCC(=O)Nc1cc(C(F)(F)F)ccc1N1CCOCC1	Pf growth 48h inconclusive, HCV inh inconclusive, Pf growth 96h inconclusive (no result: CHX counter, Shiga inhibitor)
C=CCC(COCc1ccccc1)NS(=O)(=O)c1ccccc1Br (stereo not drawn)	Pf growth 48h 13.1µM, Pf growth 96h inconclusive
Cc1ccc(-n2nc3c(=O)n(CCCC(=O)NCc4ccc(F)cc4)nc(C)c3c2C)cc1	Pf growth 48h 8.3µM
COc1ccc(C(=O)Nc2oc(-c3ccccc3)c(-c3ccccc3)c2C#N)cc1	HCMV antiviral inconclusive, HCV inh 10µM
Cc1nc2ccc(S(=O)(=O)N3CCN(S(=O)(=O)c4c(F)cccc4F)CC3)cc2s1	none (no result: HCMV antiviral, Pf growth 48h, HCV inh, Pf growth 96h)
COc1ccc(OC)c(NC(=O)NNC(=O)COc2ccc([N+](=O)[O-])cc2)c1	none
C[C@]12CCC(=O)C[C@@H]1CC[C@@H]1[C@@H]2CC[C@]2(C)[C@@H](O)CC[C@@H]12	HCMV antiviral -61.2 (no result: CHX counter, Shiga inhibitor)
CC(=O)Nc1ccc(S(=O)(=O)NCC(=O)OCC(=O)NC(=O)C2CCCCC2)cc1	CHX counter 21
COc1ccc(N2C(=O)NC(NS(=O)(=O)c3ccccc3)(C(F)(F)F)C2=O)cc1 (stereo not drawn)	none (no result: HCV inh)
COc1ccc(-n2nc([N+](=O)[O-])c(=NCCc3ccccc3)n2O)cc1	CHX counter 15, HCV inh inconclusive
O=C(c1ccc(OC2CCN(Cc3cccc(OCCO)c3)CC2)cc1)N1CCCC1	Pf growth 48h inconclusive
O=C1C=C(c2ccc(Cl)cc2)OC2(CCCC2)O1	Pf growth 48h inconclusive, HCV inh inconclusive, Pf growth 96h 13µM
Cc1ccc(-n2nc3c(=O)n(CCCC(=O)NCc4cccc(F)c4)nc(C)c3c2C)cc1	HCMV antiviral inconclusive, Pf growth 48h 10µM, HCV inh inconclusive
CNC(=O)c1ccccc1NC(=O)c1c(O)c2c([nH]c1=O)CCCC2	none
Nc1c(C(=O)Nc2ccccc2Cl)nnn1-c1ccc2c(c1)OCCO2	CHX counter 33.3, Shiga inhibitor 65.3, HCV inh inconclusive, Pf growth 96h inconclusive
COc1cc(C(=O)OC(C)C(=O)NC(=O)NC2CCCCC2)ccc1OC(F)F (stereo not drawn)	HCV inh inconclusive (no result: CHX counter, Shiga inhibitor)
COc1ccc(S(=O)(=O)Nc2cc(Sc3ncn[nH]3)c(O)c3ccccc23)cc1	HCMV antiviral -78, HCV inh 32µM, Pf growth 96h 2.9µM (no result: Pf growth 48h)
COc1cc(OC)cc(N(C(=O)CNC(=O)c2ccco2)C(C(=O)NCC2CCCO2)c2ccccc2)c1 (stereo not drawn)	none
CCCOc1ccccc1C1NC(=O)NC(C)=C1C(=O)OCc1ccccc1 (stereo not drawn)	HCMV antiviral inconclusive, Pf growth 48h 13µM, HCV inh inconclusive
CSc1cccc(-n2nnc(-c3nsc(NC(=O)c4cccs4)n3)c2C)c1	none (no result: CHX counter, Shiga inhibitor, Pf growth 48h, HCV inh, Pf growth 96h)
O=C1NC(=S)N/C1=C/c1cc2c(cc1[N+](=O)[O-])OCO2	HCMV antiviral -80
CCOC(=O)C1=C(C)NC2=C(C(=O)CCC2)C1c1cn(Cc2ccc(Cl)cc2Cl)nc1-c1ccccc1 (stereo not drawn)	HCMV antiviral -90.0, Pf growth 48h 0.117µM, HCV inh inconclusive, Pf growth 96h 0.738µM
Cc1cc(Oc2ccc(=O)n(C)n2)nc(SCc2ccccc2)n1	none
O=C(O)CCCC(=O)OCc1c(-c2ccccc2)ncc2ccccc12	Pf growth 96h inconclusive (no result: CHX counter, Shiga inhibitor)
CCCc1ccc(OCc2ccc(C(=O)N/N=C/c3cccnc3)o2)cc1	CHX counter 68, Shiga inhibitor 110
CCc1sc(C(=O)Nc2ccc3nc(C)sc3c2)cc1C	HCV inh inconclusive (no result: CHX counter, Shiga inhibitor, Pf growth 48h, Pf growth 96h)
C=CCC[C@H](Cc1ccc(F)cc1)C(=O)OC[C@H](Cc1c[nH]c2ccccc12)NC(=O)[C@@H](CC=C)CC(=O)N[C@@H](CO)Cc1ccccc1	HCMV antiviral -86.4, HCV inh inconclusive (no result: CHX counter, Shiga inhibitor, Pf growth 48h, Pf growth 96h)
Cc1ccc(S(=O)(=O)N2C[C@H]3C(=O)C[C@@H](c4ccccc4F)N(S(=O)(=O)c4ccc(C)cc4)[C@H]3C[C@H]2c2cccc3ccccc23)cc1	none (no result: CHX counter, Shiga inhibitor, Pf growth 48h, HCV inh, Pf growth 96h)
COc1ccccc1NC(=O)CSc1nc2ccccc2nc1N1CC(C)OC(C)C1 (stereo not drawn)	Pf growth 48h inconclusive, Pf growth 96h inconclusive
CC(C)(C)N1C(=O)Cc2c1nc(N)c1c(N)nc(N3CCCCC3CO)c(C#N)c21 (stereo not drawn)	Pf growth 48h inconclusive, HCV inh inconclusive, Pf growth 96h 5.9µM (no result: HCMV antiviral)
CC(NC(=O)C12CC3CC(CC(C3)C1)C2)C(=O)NN=Cc1ccc([N+](=O)[O-])o1 (stereo not drawn)	HCV inh inconclusive (no result: CHX counter, Shiga inhibitor, Pf growth 48h, Pf growth 96h)
CN(C)[C@@H]1C(=O)C(C(N)=O)=C(O)[C@@]2(O)C(=O)C3=C(O)c4c(O)cccc4[C@@](C)(O)[C@H]3[C@H](O)[C@@H]12	HCMV antiviral inconclusive, Pf growth 48h 13µM!, Pf growth 96h 3.8µM!
Cc1nc(SCC(=O)N2CCCC2=O)nc(C)c1C	none (no result: CHX counter, Shiga inhibitor, Pf growth 48h, Pf growth 96h)
CNC(=S)Nc1cccc(S(=O)(=O)NCc2ccco2)c1	none (no result: CHX counter, Shiga inhibitor, Pf growth 48h, Pf growth 96h)
CC1CCCCN1C(=O)CSc1nnc(-c2ccccc2O)o1 (stereo not drawn)	CHX counter 21.2, Shiga inhibitor 55.5
CC(=O)Nc1ccc(OC(=O)c2cccnc2)cc1	Pf growth 48h inconclusive, Pf growth 96h 1.2µM
CC(C(=O)NC1CCCc2ccccc21)N1C(=O)C2CCCCC2C1=O (stereo not drawn)	none (no result: CHX counter, Shiga inhibitor)
CC[C@H]1CN2CCC1C[C@@H]2[C@@H](O)c1ccnc2ccc(OC)cc12 (stereo partly drawn)	HCMV antiviral inconclusive (no result: CHX counter, Shiga inhibitor, Pf growth 48h, Pf growth 96h)
Cc1cc(C(=O)N/N=C/c2sccc2C)no1	CHX counter 26.5, Shiga inhibitor 42.6
COc1ccc(C(=O)Nc2nccs2)cc1[N+](=O)[O-]	CHX counter 27.3
Cc1ccc(C)c(CN2CCC(n3nnc4cc(F)ccc43)CC2)c1	Pf growth 48h 8.3µM, Pf growth 96h 13µM
